KB-3-1 tox – qHTS assay for MDR1-selective chemotherapeutics: Primary screen using the parental adenocarcinoma cell KB-3-1. KB-3-1 viability, CellTiter-Glo ATP luminescence, 72 h. Potency, µM (highest dose often 46.1 µM), hits mostly cytotoxic. 1.4% of 400,000 active. AID 1347075, 2019; further: potency means the concentration at half of the fitted maximal effect; on the % scale 0 is the no-effect control and ±100 the full control effect; nearly all actives have a fitted effect of over 60% in size
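Cytotoxicity measured as CellTiter-Glo luminescence after 72 h at 37 C. Compound titrations were pinned onto drug-naive KB-3-1 parental adenocarcinoma cells grown in DMEM with 10% FBS, and normalized data fitted to concentration-response curves.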
KB-V1 MDR tox – qHTS assay for MDR1-selective chemotherapeutics: Primary screen using the drug-selected MDR subline cells KB-V1; KB-V1 MDR cells viability, CellTiter-Glo, 72 h; Potency, µM (titrated, usually from 46.1 µM), most hits filed as cytotoxic; 3.4% of 400,000 active; AID 1347076, 2019; further: potency means the concentration at half of the fitted maximal effect; on the % scale 0 is the no-effect control and ±100 the full control effect; nearly all actives have a fitted effect of over 60% in size
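KB-V1 cells (P-gp-expressing MDR subline of KB-3-1) in phenol-red-free DMEM with 10% FBS were exposed to library compounds over a concentration series for 72 h at 37 degrees C. Viability read by CellTiter-Glo luminescence; concentration-effect curves fitted after normalization.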
MCF10A rerep – A quantitative high throughput screen for small molecules that induce DNA re-replication in MCF 10a normal breast cells; Potency, µM (titrated, usually from 46.1 µM), without a hit: at the highest dose activity, positive = re-replication, most hits filed as activators; MCF 10A DNA re-replication, Hoechst nuclear intensity, 48 h; AID 624296, 2012; 2.9% of 350,000 active; further: potency means the concentration at half of the fitted maximal effect; % of control where 0% means no effect; nearly all actives have a fitted effect of over 50% in size
SW480 rereplic – A quantitative high throughput screen for small molecules that induce DNA re-replication in SW480 colon adenocarcinoma cells. Potency, µM (titrated, usually from 46.1 µM), without a hit: top-dose re-replication activation, usual class: activators. AID 624297, 2012. SW480 DNA re-replication, Hoechst DNA content imaging, 48 h. 1.8% of 340,000 active; further: potency means the concentration at half of the fitted maximal effect; % of control where 0% means no effect; nearly all actives have a fitted effect of over 55% in size
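Treated cells incubate 48 hr (37 C, 5% CO2), are stained 40 min with Hoechst, and nuclear fluorescence is enumerated; a rise in nuclei with high DNA signal marks re-replication.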
IL1B secr inh – qHTS for Inhibitors of Inflammasome Signaling: IL-1-beta AlphaLISA Primary Screen | activity change, % at 57.5 µM | 4.7% of 360,000 active | AID 743279, 2014 | THP-1 LPS/ATP IL-1B secretion, AlphaLISA, 16 h; hits give low values; in the data active means activity change below about -50%; inconclusive means mostly about -30% to -49%; further: on the % scale 0 is the no-effect control and ±100 the full control effect
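Secreted IL-1B measured by AlphaLISA bead assay after 16 h compound exposure of THP-1 cells; compounds (final up to 57.5 uM) added 1 h before LPS (250 ng/mL) and ATP (1.25 mM) stimulation; lower signal means less secretion.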
The depositor's hits bear a star; i = inactive; u = inconclusive; x = not tested or not shown; [ ] = dose if it differs, or a comment. In the library only some 9.9% were active in any assay of this set; here they are far more common. Unless noted, the call rests on the fitted dose curve; in most records, active means well fitted curve in the direction sought with a large enough effect; inconclusive means small, poorly fitted or top-dose-only effect, or another doubt; inactive means no such curve, though single readings can be large; an effect the other way counts as inactive or inconclusive.

SMILES	KB-3-1 tox	KB-V1 MDR tox	MCF10A rerep	SW480 rereplic	IL1B secr inh
COC(=O)CCSc1nc(N2CCOCC2)c2c(c1C#N)CC(C)(C)OC2	i	i	-4%	0%	52
C[C@@H]1NC(=O)c2cc([N+](=O)[O-])cc(I)c2NCCCC[C@@H](C(N)=O)NC(=O)[C@H](CC(N)=O)NC1=O	i	i	-3%	12%[9.22 µM]	19
Cc1ccc(C(CC(=O)NCCCN(C)C)c2ccc(OC(C)C)cc2)cc1 (stereo not given)	i	i	u	-85%	-7
Cc1cc(C)c2c(=O)[nH]c(=O)n(Cc3ccccc3)c2n1	i	13µM*	27%	-9%	13
O=C(Cc1ccc(Br)cc1)NC1CCSC1=O (stereo not given)	i	i	2%	1%	-8
CC(C)OC(=O)c1nnn(-c2nonc2N)c1CN1CCc2ccccc2C1	i	6.5µM*	9%	5%	2
CC(C)c1nc(SCC(=O)N2CC(=O)Nc3ccccc32)c2ccccc2n1	u	u	14%	2%	-99*
Cc1cc(-c2nnc3n2CCCCC3)c(C)n1-c1ccccc1	u	21µM*	27%	-2%	u
O=C(Cc1ccccc1)c1c[nH]c(C(=O)NCCCN2CCOCC2)c1	i	i	2%	-10%	3
Cc1ccc(CNC(=O)C2CCN(S(=O)(=O)c3ccc4c(c3)CC(C)N4C(=O)C3CC3)CC2)cc1 (stereo not given)	i	i	13%	-27%	-2
Cc1ccc(CSc2nnc(SCC(=O)N/N=C/c3c[nH]c4ccccc34)s2)cc1	u	i	13µM*	u	30
C#Cc1ccccc1OCCCN1CCC(C(O)(c2ccccc2)c2ccccc2)CC1	u	u	x	x	0
COc1cccc(NCc2cc(=O)oc3cc(C)c(C(C)C)cc23)c1	i	i	-4%	-26%	-27
Cn1c2c(c(=O)n(C)c1=O)C(C(F)(F)F)(C(F)(F)F)N=C(CCC1CCCCC1)N2	23µM*	u	u	18%	-58*
CCOC(=O)c1cnc2c(OC)cccc2c1Nc1ccc2c(c1)OCCO2	u	13µM*	u	u	5
COc1ccc(CNCC(O)(c2ccccc2)c2ccccc2)cc1	i	i	0%	0%	-78*
CCN(CC(=O)Nc1ccccc1C(F)(F)F)C(=O)c1ccccc1OCc1ccc(F)cc1	i	u	3%	-3%	-18
Cc1ccc(C(=O)NS(=O)(=O)c2ccc(C)cc2)cc1	i	i	3%	-9%	14
COc1ccccc1C(=O)Nc1nc(-c2ccc(S(=O)(=O)N3CCOCC3)cc2)cs1	15µM*	4.6µM*	u	7%	u
Cc1ccc(SCc2ccc(C(=O)N3CCCCC3)cc2)cc1	i	u	0%	-3%	-10
CC/C(=N\NC(=O)c1c[nH]c2ccccc12)c1cccs1	i	16µM*	-18%	-3%	14
COc1ccc(NC(=O)COc2ccc(C(=O)OCC(=O)N(C(C)C)C(C)C)cc2OC)cc1	i	i	8%	-50%	13
Cc1ccc(C)c(NC(=O)c2cnn(-c3ccccc3)c2C)c1	i	i	-13%	17%	-58*
Cc1ccc(NC(=O)CSc2nc(=O)n(CCN(C)C)c3c2CCCC3)cc1Cl	i	i	12%	u	-87*
CCCC1=Nc2cc(C(=O)NCCCOCC)ccc2Sc2ccccc21	0.52µM*	1µM*	u	u	31
SMILES	KB-3-1 tox	KB-V1 MDR tox	MCF10A rerep	SW480 rereplic	IL1B secr inh
Cc1ccc(S(=O)(=O)N2[C@@H](c3ccccc3F)C(C(=O)O)=CC[C@H]2c2cccs2)cc1	i	i	24%	-3%	13
COc1ccc(CN2CN=C(Nc3nc4ccccc4s3)NC2)cc1	i	4.6µM*	3%	-6%	26
CC(C)(C)C(c1nc2ccccc2[nH]1)n1c(-c2ccsc2)nc2ccccc21 (stereo not given)	u	u	x	x	-53*
CC1CCN(c2nc3c(c(=O)[nH]c(=O)n3C)n2CC(C)CSc2nnnn2-c2ccccc2)CC1 (stereo not given)	i	3.7µM*	1%	-1%	u
CN(c1ccccc1)S(=O)(=O)c1cccc(C(=O)NNC(=O)c2ccccc2)c1	21µM*	15µM*	10%	-3%	14
CCOC(=O)c1c(NC(=O)CN2C(=O)NC3(CCCCCC3)C2=O)sc(C)c1-c1ccc(C)cc1	i	u	u	-1%	-9
Cc1ccc(C2c3c(-c4ccccc4O)n[nH]c3C(=O)N2Cc2ccncc2)cc1 (stereo not given)	8.2µM*	u	7.3µM*	18µM*	u
Cc1ccc(NC(=O)CN2C(=O)NC3(CCC(C)CC3)C2=O)c(Cl)c1 (stereo not given)	i	18µM*	19%	-3%	9
CC(=O)N/C(=C\c1ccccc1)C(=O)OCC(=O)NC1CCS(=O)(=O)C1 (stereo not given)	i	i	10%	2%	19
O=C(NCCCN1CCCC1=O)c1cc(S(=O)(=O)N2CCOCC2)ccc1Cl	i	i	-3%	0%	10
COc1ccc(/C=C2\SC(N3CCCCC3)=NC2=O)cc1	i	i	3%	-5%	-1
COc1ccccc1NC(=O)c1cc2cc(Br)ccc2cc1O	18µM*	u	u	-3%	u
Cc1ccc(S(=O)(=O)NCCC(=O)N2CCN(C/C=C/c3ccccc3)CC2)cc1	i	i	4%	-4%	22
Cc1ccc2cc(C)c3nnc(SCC(=O)c4cccs4)n3c2c1C	i	i	-2%	-3%	-28
Cc1nc2ccccc2nc1/C=C/c1ccc(N(C)C)cc1	5.2µM*	u	x	x	x
COc1ccc(C(=O)/C=C2\Sc3ccccc3N2C)cc1	i	u	u	u	-2
FC(F)(F)Oc1ccccc1C(c1nnnn1Cc1ccccc1)N1CCN(C/C=C/c2ccccc2)CC1 (stereo not given)	i	u	x	x	-55*
Cc1ccc2[nH]c3c(c2c1)CC/C(=C/c1ccccc1)C3=O	i	13µM*	u	u	-8
Cn1cc(C2NC(=O)c3ccccc3N2)c2ccccc21 (stereo not given)	1.2µM*	1.5µM*	2.9µM*	5.8µM*	29
O=C(Cc1ccccc1Cl)NNC(=O)Nc1ccccc1	i	i	0%	29µM*	10
CCOC(=O)c1c(C)nc2sc(C(=O)Nc3ccc(C(C)=O)cc3)c(N)c2c1-c1ccc(OC)cc1	u	u	26%	2.3µM*	u
O=C(Nc1ncccc1O)c1ccc(S(=O)(=O)Nc2ccccc2)cc1	10µM*	9.2µM*	19%	-648%	30
Cc1ccnc(NC(=S)Nc2cccc([S+](=O)([O-])Nc3ccccc3F)c2)c1	i	i	x	x	x
COc1ccc(Nc2ncnc3c2c(C)c(C)n3CCCN(C)C)cc1	i	i	8%	-2%	-10
